Experimental data: PubChem BioAssay (NCI)
This is part of a sample that, as a whole, favours compounds with a hit. Of some 83,000 tested, about 20% had one in any assay.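 48-hour exposure, single concentration, 96-well plates; percent growth endpoint where 0 means no net growth. Active: below 10.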 Calls of active or inactive are those of the source.

What was measured:
Assay in all cases: NCI-60 one-dose screen, 48 h (100 = growth as untreated, 0 = no growth, -100 = all killed)
Settings in all cases: 10 µM unless noted
HCT-15 colon = system: HCT-15 colon
HT29 colon = system: HT29 colon
SNB-75 CNS = system: SNB-75 CNS
SNB-19 CNS = system: SNB-19 CNS
U251 CNS = system: U251 CNS
PC-3 prostate = system: PC-3 prostate
SK-MEL-5 melanoma = system: SK-MEL-5 melanoma
UACC-62 melanoma = system: UACC-62 melanoma
LOX IMVI melanoma = system: LOX IMVI melanoma
SK-MEL-28 melanoma = system: SK-MEL-28 melanoma
SK-MEL-2 melanoma = system: SK-MEL-2 melanoma
SN12C renal = system: SN12C renal
UO-31 renal = system: UO-31 renal
TK-10 renal = system: TK-10 renal
ACHN renal = system: ACHN renal
CAKI-1 renal = system: CAKI-1 renal
A498 renal = system: A498 renal
CCRF-CEM leukemia = system: CCRF-CEM leukemia
MOLT-4 leukemia = system: MOLT-4 leukemia

Measured: growth

COc1cc(NC(=O)CSc2nc3ccc(C)cc3c(=O)n2-c2ccccc2)cc(OC)c1OC
inactive: HCT-15 colon 81.1% | HT29 colon 109% | SNB-75 CNS 57.4% | SNB-19 CNS 88% | U251 CNS 93.9% | PC-3 prostate 82% | SK-MEL-5 melanoma 77.8% | UACC-62 melanoma 77.5% | LOX IMVI melanoma 75.9% | SK-MEL-28 melanoma 83.7% | SK-MEL-2 melanoma 86.5% | SN12C renal 92.8% | UO-31 renal 51% | TK-10 renal 104% | ACHN renal 90.2% | CAKI-1 renal 88.4% | A498 renal 62.7% | CCRF-CEM leukemia 83.9% | MOLT-4 leukemia 59.2%

Nc1c(C(=O)Nc2c(Cl)cccc2Cl)sc2nc3c(cc12)CCCCC3
inactive: HCT-15 colon 32.5% | HT29 colon 34.1% | SNB-75 CNS 26.7% | SNB-19 CNS 68.5% | U251 CNS 66.7% | PC-3 prostate 70.6% | SK-MEL-5 melanoma 66.3% | UACC-62 melanoma 29% | LOX IMVI melanoma 58.6% | SK-MEL-28 melanoma 59.2% | SK-MEL-2 melanoma 62.8% | SN12C renal 61.7% | UO-31 renal 63.9% | TK-10 renal 69% | ACHN renal 58.5% | CAKI-1 renal 69.4% | A498 renal 30% | CCRF-CEM leukemia 43.7% | MOLT-4 leukemia 54.4%

COc1cccc(NC(=O)Cn2cc3c(=O)oc4ccccc4c3n2)c1
inactive: HCT-15 colon 109% | HT29 colon 105% | SNB-75 CNS 64.7% | SNB-19 CNS 102% | U251 CNS 125% | PC-3 prostate 97.4% | SK-MEL-5 melanoma 100% | UACC-62 melanoma 100% | LOX IMVI melanoma 113% | SK-MEL-28 melanoma 94% | SK-MEL-2 melanoma 101% | SN12C renal 103% | UO-31 renal 88.5% | TK-10 renal 111% | ACHN renal 116% | CAKI-1 renal 95.6% | A498 renal 87.2% | CCRF-CEM leukemia 102% | MOLT-4 leukemia 111%

COc1ccc(C2CC(c3cccs3)=NN2c2ccc(S(=O)(=O)NC(=O)Nc3ccc(C)cc3)cc2)cc1 (configuration not stated)
inactive: HCT-15 colon 99.3% | HT29 colon 128% | SNB-75 CNS 93.7% | SNB-19 CNS 108% | U251 CNS 94.1% | PC-3 prostate 86.3% | SK-MEL-5 melanoma 61.4% | UACC-62 melanoma 38.1% | LOX IMVI melanoma 99.7% | SK-MEL-28 melanoma 47.8% | SK-MEL-2 melanoma 60.9% | SN12C renal 111% | UO-31 renal 85.7% | TK-10 renal 96.8% | ACHN renal 96.6% | CAKI-1 renal 95.8% | A498 renal 109% | CCRF-CEM leukemia 87.9% | MOLT-4 leukemia 94.4%

Cc1ccc(Nc2ncnc3c2sc2ncccc23)cc1
inactive: HCT-15 colon 99.2% | HT29 colon 114% | SNB-75 CNS 82.8% | SNB-19 CNS 103% | U251 CNS 101% | PC-3 prostate 103% | SK-MEL-5 melanoma 97% | UACC-62 melanoma 103% | LOX IMVI melanoma 100% | SK-MEL-28 melanoma 104% | SK-MEL-2 melanoma 118% | SN12C renal 98.4% | UO-31 renal 90.9% | TK-10 renal 123% | ACHN renal 99.3% | CAKI-1 renal 104% | A498 renal 67% | CCRF-CEM leukemia 116% | MOLT-4 leukemia 51.1%

CCn1cc(C(=O)O)c(=O)c2cc(F)c(N3CCN(S(=O)(=O)c4cccc5ccccc45)CC3)cc21
inactive: HCT-15 colon 11.1% | SNB-75 CNS 14.1% | SNB-19 CNS 28.8% | U251 CNS 14.2% | UACC-62 melanoma 31.2% | SK-MEL-28 melanoma 59.2% | SN12C renal 11.9% | TK-10 renal 26% | CCRF-CEM leukemia 12.1%
active: HT29 colon 3.96% | PC-3 prostate 7.82% | SK-MEL-5 melanoma -46% | LOX IMVI melanoma -39% | SK-MEL-2 melanoma 8.82% | UO-31 renal -19.7% | ACHN renal -3.57% | CAKI-1 renal 0.945% | A498 renal -0.385% | MOLT-4 leukemia 8.41%

Cc1ccc(C2=NN(c3ccc(S(=O)(=O)NC(=O)NCc4ccccc4)cc3)C(c3ccc(N(C)C)cc3)C2)c(C)c1 (configuration not stated)
inactive: HCT-15 colon 32.6% | HT29 colon 43% | SNB-75 CNS 65.1% | SNB-19 CNS 54.8% | U251 CNS 22.6% | PC-3 prostate 32.7% | SK-MEL-5 melanoma 12.2% | UACC-62 melanoma 54.7% | LOX IMVI melanoma 36.3% | SK-MEL-28 melanoma 26.6% | SK-MEL-2 melanoma 40.9% | SN12C renal 46.5% | UO-31 renal 38.3% | TK-10 renal 66.5% | ACHN renal 44.7% | CAKI-1 renal 47.7% | A498 renal 51% | CCRF-CEM leukemia 42% | MOLT-4 leukemia 23.1%

COC1=CC(c2ccc[nH]2)=N/C1=C\c1[nH]c(C)c(C(=O)CCCCC(=O)NCc2ccccc2)c1C
inactive: SNB-75 CNS 21.7% | SNB-19 CNS 77.1% | U251 CNS 10.6% | SK-MEL-5 melanoma 43.9% | UACC-62 melanoma 89.4% | SK-MEL-28 melanoma 140% | SK-MEL-2 melanoma 97.1% | SN12C renal 44.9% | UO-31 renal 13.9% | TK-10 renal 45.8% | ACHN renal 50.2% | A498 renal 89.1% | CCRF-CEM leukemia 39.2% | MOLT-4 leukemia 70.1%
active: HCT-15 colon -19.5% | HT29 colon -49% | PC-3 prostate -13.9% | LOX IMVI melanoma -56.3% | CAKI-1 renal -9.17%
